# FLuc counter: qHTS profiling assay for firefly luciferase inhibitor/activator using purifed enzyme and Km concentrations of substrates (counterscreen for miR-21 project); Luciferin 4-monooxygenase (Photinus pyralis), P08659; purified FLuc, Km substrates, luminescence inhibition; Potency, µM (series often up to 57.5 µM), for the others: at the highest dose activity change, negative = inhibition, hits mostly inhibitors; actives 6.9% (n = 360,000); AID 588342, 2011;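 also: plate controls were vehicle for no effect and reference inhibitor for full effect; nearly all actives have a fitted effect of over 55% in size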
# Target sequence (P08659 whole entry, looked up): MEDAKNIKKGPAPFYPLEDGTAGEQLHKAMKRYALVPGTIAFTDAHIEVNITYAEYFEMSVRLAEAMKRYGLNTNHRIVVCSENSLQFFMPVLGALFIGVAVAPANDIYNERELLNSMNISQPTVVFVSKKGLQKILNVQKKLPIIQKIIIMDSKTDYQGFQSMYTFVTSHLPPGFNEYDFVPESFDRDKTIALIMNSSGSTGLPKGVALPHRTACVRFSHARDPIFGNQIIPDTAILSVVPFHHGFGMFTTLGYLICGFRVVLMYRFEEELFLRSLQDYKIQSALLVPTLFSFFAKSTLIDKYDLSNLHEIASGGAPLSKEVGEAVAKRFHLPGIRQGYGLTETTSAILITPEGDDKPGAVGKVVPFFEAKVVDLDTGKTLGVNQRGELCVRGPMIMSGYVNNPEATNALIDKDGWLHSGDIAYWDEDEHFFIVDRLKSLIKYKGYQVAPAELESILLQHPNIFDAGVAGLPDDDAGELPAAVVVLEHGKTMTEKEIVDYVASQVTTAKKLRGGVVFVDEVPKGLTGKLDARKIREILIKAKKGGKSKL
#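 Purified P. pyralis luciferase (10nM final) with 10uM D-luciferin and 10uM ATP (Km levels) in 50mM Tris acetate pH 7.5, 10mM Mg acetate, 0.01% Tween-20, 0.05% BSA; qHTS 6-point titration, ~60 µM downward; luminescence read.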
# ELG1 genotox: qHTS screen for small molecules that induce genotoxicity in human embryonic kidney (HEK293T) cells expressing luciferase-tagged ELG1; HEK293T ELG1-luciferase reporter, luminescence, 16 h; Potency, µM (doses to about 46 µM), for the others: top-dose activity change, positive = activation, actives largely listed as activators; actives 1.3% (n = 330,000); AID 504466, 2011; also: % of control where 0% means no effect; nearly all actives have a fitted effect of over 60% in size
#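 After overnight (16 hr) compound treatment at 37 °C, ELG1-luciferase HEK293T cells were lysed with ONE-Glo; luminescence quantified 30 min later at room temperature.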
# SMN2 splice up: qHTS Assay for Enhancers of SMN2 Splice Variant Expression; AID 1458, 2008; HEK293 SMN2-luciferase splicing reporter, luminescence, 30-36 h; Potency, µM (highest dose often 46.1 µM), for the others: at the highest dose activity change, positive = activation, actives largely listed as activators; actives 2.8% (n = 210,000); also: % of control where 0% means no effect; nearly all actives have a fitted effect of over 55% in size
#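 HEK293 cells carry an SMN2 […]–luciferase reporter in which exon 7 inclusion puts luciferase in frame. Cells were plated 10-12 h before compound addition, then incubated 30-36 h at 37C. ONE-Glo luminescence was read; sodium butyrate at 4.5 mM final served as control.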
# Rab9 prom act: qHTS Assay for Rab9 Promoter Activators. Huh7 Rab9 promoter-luciferase reporter, luminescence, 24 h. Potency, µM (top dose mostly 9.22 µM), for the others: top-dose activation, negative = inhibition, most hits filed as activators. actives 2.8% (n = 320,000). AID 485297, 2010; also: % of control where 0% means no effect; nearly all actives have a fitted effect of over 60% in size
#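 Measured in stably transfected Huh7 cells bearing a Rab9 promoter–luciferase construct: 24 h compound treatment at 37 °C, followed by luminescence detection.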
# NPC1 promoter act: qHTS Assay for NPC1 Promoter Activators. Huh7 NPC1 promoter luciferase reporter, 24 h. Potency, µM (series often up to 9.22 µM), for the others: at the top dose activation, usual class: activators. actives 2.4% (n = 320,000). AID 485313, 2010; also: % of control where 0% means no effect; nearly all actives have a fitted effect of over 60% in size
#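 Stable NPC1-promoter luciferase Huh7 line; cpd (DMSO) 24 h, 37 °C, 5% CO2; Amplite luciferase reagent 10 min RT; luminescence readout. qHTS format.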
# The depositor's hits bear a star; ? = inconclusive; nt = no result shown; [ ] = remark or other dose. Hits are enriched below; roughly 7.5% of the tested compounds scored in any of these assays. Calls follow the shape of the dose curve; as a rule, active = well fitted curve in the direction sought with a large enough effect; inconclusive = small, poorly fitted or top-dose-only effect, or another doubt; inactive = no such curve, though single readings can be large; an effect the other way counts as inactive or inconclusive. Potency is read from the fitted curve at half-maximal effect.
SMILES,FLuc counter,ELG1 genotox,SMN2 splice up,Rab9 prom act,NPC1 promoter act
C=CCOc1ccc(CNC(C)(C)CO)cc1OCC,5%,1%,26%,8%,-7%
Cc1cc(C)nc(Nc2n[nH]c(-c3ccc(C(C)(C)C)cc3)n2)n1,1.7µM*,3%,-56%,-4%,12%
Cc1c(NC(=O)/C=C/c2cn(-c3ccccc3)nc2-c2ccccc2)c(=O)n(-c2ccccc2)n1C,21µM*,-10%,-10%,-1%,1%
CC(C)(C)n1ncc2c(=O)n(Cc3ccccc3)cnc21,2%,nt,nt,nt,nt
CCCOc1ccc(N2C(=O)CC(SCCN)C2=O)cc1 (configuration not stated),12µM*,?,13µM*,2.2µM*,4µM*
Cc1nn(C(=O)c2cc([N+](=O)[O-])ccc2Cl)c(C)c1Br,0%,-1%,nt,-6%,1%
COc1ccc(-c2cc(C(=O)Oc3ccc(C)cc3)c3ccccc3n2)cc1,?,nt,15%,nt,nt
CCC(CC)c1nnc(NC(=O)c2cc([N+](=O)[O-])ccc2N2CCOCC2)s1,nt,0%,nt,nt,nt
CCC(=O)N/C(N)=N/c1nc2ccccc2o1,11µM*,?,nt,1.1µM*,4µM*
CN(C)c1ccc(NC(=O)c2cnsn2)cc1,3µM*,?,nt,?,?
Cc1cc(NC(=O)C2CCCO2)ccc1Br (configuration not stated),0%,4%,1%,0%,-8%
Cc1ccc(N=CC2=C(O)CC(C)(C)CC2=O)nc1,24µM*,1%,-9%,1%,0%
Cc1cccc(C(=O)OCC(=O)Nc2ccc3c(c2)OCCO3)c1,19µM*,10%,nt,12%,8%
O=C(CN(Cc1ccccc1F)C(=O)Cn1nnc(-c2cccs2)n1)NCC1CCCO1 (configuration not stated),3%,3%,-28%,0%,11%
CCc1nnc(NC(=O)c2ccc(OC)cc2OC)s1,2.1µM*,?,2µM*,0.45µM*,0.45µM*
O=C(NCc1ccc(F)cc1)C(=O)NCC1OCCCN1S(=O)(=O)c1cccs1 (configuration not stated),1%,-1%,nt,11%,-2%
Cc1cccc(N2CCN(C(=O)c3c(C)oc4nc(C)nc(N5CCCC5)c34)CC2C)c1 (configuration not stated),0%,nt,nt,nt,nt
C/C(=N\NC(=O)c1c(Br)c(C)nn1C)c1cccc(NC(=O)c2ccccc2F)c1,?,0%,9%,0%,2%
COc1ccc2oc(=O)c(-c3nc4ccccc4o3)cc2c1,5.4µM*,?,?,?,?
O=C(Nc1nnc(SCC(=O)N2CCCc3ccccc32)s1)c1ccccc1,1.5µM*,12%,11µM*,?,?
Cc1cccc(-c2nc(SCCCOc3ccccc3Cl)n3[nH]c(=O)cc3n2)c1,6.7µM*,nt,nt,nt,nt
Cc1nc(NCc2ccccc2)c2nc(-c3ccccc3)n(C(C)CN(C)C)c2n1 (configuration not stated),nt,nt,-2%,nt,nt
COc1ccc2c(C)cc(SCC(=O)c3ccc4c(c3)OCO4)nc2c1,?,-7%,-11%,7%,-1%
Cc1ccn2c(C(=O)c3ccc(Cl)cc3)cnc2c1,2.1µM*,1.2µM*,22%,1.4µM*,3.5µM*
O=S(=O)(Nc1nc2ccccc2[nH]1)c1ccc(Cl)cc1,1%,-1%,-3%,-2%,-1%
SMILES,FLuc counter,ELG1 genotox,SMN2 splice up,Rab9 prom act,NPC1 promoter act
Cc1cccc(-n2c(=O)c3c(c4cc(C)ccc4n3C)n(Cc3ccccc3F)c2=O)c1,1%,nt,nt,nt,nt
N#C/C(=C\c1ccc(N2CCOCC2)c([N+](=O)[O-])c1)c1nc2ccccc2[nH]1,15µM*,-1%,-7%,-1%,18%
CCN(CC(=O)Nc1ccc(NC(C)=O)cc1)C(=O)/C=C/c1cn(-c2ccccc2)nc1-c1cccs1,17µM*,-21%,nt,?,-1%
CCOC(=O)c1cnc(Nc2ccccc2)nc1C(F)(F)F,24µM*,19%,nt,17%,25%
COc1ccc(-c2cn3cccnc3n2)cc1NC(=O)C(C)Oc1ccccc1 (configuration not stated),27µM*,-4%,nt,-8%,-1%
Cc1ccccc1C(=O)N/N=C/c1cccc2ccccc12,5.4µM*,16%,nt,-4%[1.84 µM],15%
COc1cc(OC)cc(C(=O)Nc2ccc(S(=O)(=O)Nc3onc(C)c3C)cc2)c1,?,nt,5%,nt,nt
O=C(CCn1c(=O)oc2cc(Cl)ccc21)Nc1ccc(N2CCOCC2)cc1,0%,-10%,nt,-2%,-4%
O=C(Nc1ccc(-c2nc3ccccc3o2)cc1)c1cccnc1,2.7µM*,?,8.9µM*,1.6µM*,2.2µM*
CC(C)(C)C(=O)Nc1ccc(C(=O)Nc2cccc(Oc3ccc(C(=O)O)c(C(=O)O)c3)c2)cc1,1.5µM*,-4%,nt,0%,4%
O=c1[nH]c2ccccc2cc1-c1noc(-c2cccnc2)n1,?,-2%,-5%,24%,23%
O=C(c1ccncc1)N1CCC2(CCCN(c3ncccn3)C2)CC1,nt,nt,-16%,nt,nt
CC(C)CCNC(=O)c1ccc2nc(Cc3ccccc3)oc2c1,7%,nt,nt,nt,nt
CCCc1ccc2oc(C(=O)N(C)Cc3nccs3)c(C)c2c1,15µM*,23µM*,nt,?,?
O=C(N/N=C/c1ccccc1Cl)c1ccc(F)cc1,2.7µM*,?,12%,2.5µM*,2.2µM*
CC(=O)Oc1ccc(C(=O)Nc2cc(C)on2)cc1,15µM*,?,nt,?,?
O=C(O)/C=C\C(=O)Nc1ccc2c(c1)-c1ccccc1C2,nt,nt,-6%[9.22 µM],nt,nt
O=C(COc1ccc(Cl)cc1)NNC(=O)c1cccnc1,-6%,0%,-13%,-2%,1%
COc1cccc(-c2noc(C3CCCN(C(=O)c4cccc(F)c4)C3)n2)c1 (configuration not stated),-15%,1%,nt,5%,14%
Cc1ccc(-n2c(C)cc(C(=O)NS(=O)(=O)c3ccc(C)cc3)c2C)cc1,2%,1%,20%,-5%,0%
COc1ccc(-c2coc3cc(O)c(OC)cc3c2=O)cc1,?,?,nt,?,26%
Cc1ccc(NC(=O)Cc2c(C(=O)O)n(C)c3ccccc23)cc1F,?,1%,nt,2%,-1%
O=C(N/N=C/c1ccccc1)c1c(O)c2ccccc2[nH]c1=O,?,13%,3.5µM*,1.4µM*,1.8µM*
Cc1ccc(C)c(N(C)C(=O)C2CCN(S(=O)(=O)c3cccc4nsnc34)CC2)c1,-1%,nt,-32%,nt,nt
